Hit rate of the full screen: of about 400,000 compounds, about 5,500 (1.4%) were called active. Another 9% or so got no clear call; they are omitted. Shown is part of a subset that was picked to be rich in actives. Values without a mark were called inactive. The call rests on the fitted dose curve; in most records, active means well fitted cell-killing curve with a large enough effect; inconclusive means small, poorly fitted or top-dose-only effect, or effect the other way; inactive means flat fitted curve, though single readings scatter.
Experiment: qHTS assay for MDR1-selective chemotherapeutics: Primary screen using the parental adenocarcinoma cell KB-3-1; further: nearly all actives have a fitted effect of over 60% in size
Conditions: KB-3-1 viability, CellTiter-Glo ATP luminescence, 72 h; series mostly up to 46.1 µM; activity change, negative = cytotoxic: at the top concentration
Method in brief: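 Luminescent ATP read-out (CellTiter-Glo) measures survival of drug-naive KB-3-1 cells after 72 h compound exposure at 37 °C. Titration series was screened from lowest to highest concentration, with DMSO vehicle plates as background controls.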
On the % scale 0 is the no-effect control and ±100 the full control effect; potency means the concentration at half of the fitted maximal effect.

SMILES	activity change, negative = cytotoxic [%]	Potency
O=[n+]1c2c(n([O-])c3cc(Br)ccc31)CCC2	2.63	
O=C(Nc1nnc(Cc2ccc(Cl)cc2)s1)c1cccnc1	1.48	
[O-][n+]1ccc(OCc2ccccc2)cc1	3.6	
CCN1CCN(c2ncnc3c2cnn3-c2ccc(C)c(C)c2)CC1	-9.73	
CCc1cccc(C)c1NC(=S)N(CCCN1CCN(C)CC1)Cc1cccs1	6.59	
CCOc1ccc(Br)cc1S(=O)(=O)N1CCC(C(=O)O)CC1	-15.3	
O=C(NCCCO)C(=O)Nc1c2c(nn1-c1ccc(F)cc1)CSC2	3.4	
O=C(/C=C/c1ccc(Cl)cc1)N1CCN(c2ccccc2[N+](=O)[O-])CC1	6.08	
Cc1ccc(-c2nn(CCC(=O)Nc3ccc(Cl)c(Cl)c3)c(=O)c3ccccc23)cc1	2.54	
COc1ccc(-c2cc(NC=O)c3ncc(-c4cccc(C(=O)N(C)C)c4)n3c2)c(OC)c1	-0.891	
Cc1cccc(CSc2nc3ccncc3n2Cc2ccc(C(=O)O)cc2)c1	2.92	
Cn1c(-c2ccco2)nc2cc3ccccc3cc21		18.4 µM (active)
Cc1cc(-c2ccc(C)c(S(=O)(=O)N3c4ccccc4CC3C)c2)on1 (configuration not stated)		14.6 µM (active)
CCc1ccc(NC(=O)CN2CCSc3ccc(S(=O)(=O)N4CCCC4)cc32)cc1		16.4 µM (active)
CCCc1nc2scc(-c3ccc(C)cc3)c2c(=O)n1N	-2.91	
CCOc1ccc2nc(N3CCC(C(=O)Nc4cc(C)ccc4C)CC3)sc2c1	-1.47	
CC(=O)c1cccc(NC(=O)c2nc(-c3ccccc3)n(-c3cccc(C)c3)n2)c1	-5.19	
COc1ccc(-c2nc(=N)sn2-c2ccccc2)cc1	-25.8	
CCOC(=O)C1=CC[C@@H](c2ccccc2)N(S(=O)(=O)c2ccc(C)cc2)[C@H]1c1ccc(CC)cc1	-1.65	
O=C(OC/C=C/CSc1nnc(-c2cccc3ccccc23)o1)c1ccc(F)cc1	19.6	
COc1ccccc1NC(=O)CSC1=Nc2ccccc2C2=NC(CC(=O)NCc3cccs3)C(=O)N12 (configuration not stated)	-2.49	
CCOc1n[nH]c(-c2ccccc2)n1	47.7	
CCOC(=O)c1cccc(NC(=O)Cn2cnc3nc4c(cc3c2=O)CCCC4)c1	8.88	
O=C(CSc1nc2c(c(=O)[nH]1)CN(Cc1ccc(F)cc1)CC2)Nc1ccccc1Cl	-1.45	
COC(=O)C1=C(Nc2ccc(C)cc2)C=C(C)C(C(=O)OC)C1c1ccc(F)cc1 (configuration not stated)		11.2 µM (active)
C=CCn1c(SCc2c(C)noc2C)nc2sc3c(c2c1=O)CCC(C)C3 (configuration not stated)		4.11 µM (active)
CCOc1ccc(NC(=O)CCC(=O)N2CC(C)Oc3ccc(C)cc32)cc1 (configuration not stated)	-8.02	

From PubChem BioAssay AID1347075 (National Center for Advancing Translational Sciences (NCATS), 2019)
